Source: PubChem BioAssay AID1347076 (National Center for Advancing Translational Sciences (NCATS), 2019)
The campaign covered roughly 400,000 compounds. About 13,000 (3.2%) were called active. About 18% were inconclusive and are not listed. The sample holds actives, similar compounds and a random draw of the others, so the mix is not that of the screen. Values without a mark were called inactive. Calls come from the whole dose curve; as a rule, active = well fitted cell-killing curve with a large enough effect; inconclusive = small, poorly fitted or top-dose-only effect, or effect the other way; inactive = flat fitted curve, though single readings scatter.

Experiment: qHTS assay for MDR1-selective chemotherapeutics: Primary screen using the drug-selected MDR subline cells KB-V1; note: nearly all actives have a fitted effect of over 60% in size
Conditions: KB-V1 MDR cells viability, CellTiter-Glo, 72 h; series mostly up to 46.1 µM; activity change, negative = cytotoxicity: at the top concentration
How it was run: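 Following 72 h at 37 degrees C with compound, KB-V1 cell viability was read by CellTiter-Glo luminescence, medium being phenol-red-free DMEM plus 10% FBS; concentration-response parameters came from normalized, curve-fitted qHTS data.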
% is set by controls: 0 for no effect and ±100 for the full control effect; potency is the fitted concentration of half-maximal effect.

Row | SMILES | activity change, negative = cytotoxicity [%] | Potency
1 | CC(C)(C(=O)N1CCC1(C)C(=O)NS(=O)(=O)c1ccc(Br)cc1)c1ccccc1 (centres undefined) | 5.43 | –
2 | COc1ccc(C(C(=O)NC2CCCCC2)N(C(=O)CCl)c2ccccc2Cl)cc1 (centres undefined) | 0 | –
3 | COC(=O)c1cc(Oc2ccc(S(=O)(=O)N3CCOCC3)cc2[N+](=O)[O-])cc(C(=O)OC)c1 | 1.19 | –
4 | Cc1ccc(S(=O)(=O)N2C[C@]3(O)C[C@@H]4C(=O)N(c5ccccc5)C(=O)[C@@H]4C[C@]3(OC(=O)NC3CC3)C2)cc1 | 75.5 | –
5 | O=S(=O)(NCCc1csc(-c2ccccc2)n1)c1cccnc1 | -8.15 | –
6 | O=C(Nc1cccc2cccnc12)c1ccc2sc([C@H]3C[C@H](O)[C@@H](CO)O3)nc2c1 | 2.51 | –
7 | CCOc1ccc(C2C(C(=O)NC)=C(C)Nc3nc4ccccc4n32)cc1OC (centres undefined) | -6.45 | –
8 | C/C(=N\Nc1ncc(Cl)cc1Cl)c1ccc(S(=O)(=O)NCc2ccco2)cc1 | – | 2.06 µM (active)
9 | Cc1nc(CNS(=O)(=O)c2cccnc2)cs1 | 0.995 | –
10 | Cc1ccc(-c2ccc(C3=CC(=O)CC(C)(C)C3=O)cc2)cc1 | -4.78 | –
11 | Cc1ccc(NC(=O)c2cc3ccccc3o2)cc1 | 5.73 | –
12 | CCc1nnc2c3ccccc3nc(N3CCN(c4ccc(C)cc4C)CC3)n12 | 11 | –
13 | COc1ccc(N)cc1NC(=O)CN1CCOCC1 | 16.4 | –
14 | CN(C)S(=O)(=O)c1cccc(NC(=O)COC(=O)/C=C/c2cccs2)c1 | 15.2 | –
15 | CCn1c(SCC(=O)NCc2ccco2)nnc1-c1ccc(N)cc1 | 0 | –
16 | CC(OC(=O)c1cccc(S(=O)(=O)N2CCOCC2)c1)C(=O)NCC1CCCCC1 (centres undefined) | 2.96 | –
17 | O=C(C=CC(=O)Nc1ccc(F)cc1F)Nc1ccc(F)cc1F | 1.29 | –
18 | CCCNC(=O)C(CC)n1nc(CC)n2c(cc3oc(C)cc32)c1=O (centres undefined) | -12 | –
19 | O=C(NCc1ccccc1)C1CNCC(C(=O)NCc2ccccc2)C1 (centres undefined) | 19.2 | –
20 | COc1cccc(-c2nnc(SCC(=O)N3CCC(C)CC3)o2)c1 | 5.37 | –
21 | COc1ccc(NCc2nnc(SCc3ccccc3)n2-c2ccc(OC)cc2)cc1 | – | 8.2 µM (active)
22 | CC(=O)c1ccc(-c2cnc3c(NC=O)cc(-c4cccc(NS(C)(=O)=O)c4)cn23)cc1 | 0.977 | –
23 | O=C(COc1ccc2oc3c(c2c1)CCCC3)Nc1ccccn1 | -4.62 | –
24 | CCOC(=O)c1cccc(NC(=O)CCc2c(C)nc3ncnn3c2C)c1 | -2.85 | –
25 | CO[C@@H]1CN(C)C(=O)c2cc(NC(=O)C3CC3)ccc2OC[C@H](C)N(C(=O)CN2CCOCC2)C[C@@H]1C | 1.93 | –
26 | O=c1oc(/C=C/c2ccccc2)nc2ccccc12 | -11.6 | –

Row | SMILES | activity change, negative = cytotoxicity [%] | Potency
27 | COc1ccc(C2=Nc3ccccc3NC(=O)C2N(C(=O)c2cc3ccccc3[nH]2)c2ccccc2)cc1 (centres undefined) | 11 | –
28 | CC(C)(C)c1ccc(C(=O)C[n+]2cccc3cc(Cl)ccc32)cc1 | 14.4 | –
29 | CC(=O)Nc1ccc(C=Cc2ccc([N+](=O)[O-])cc2)cc1 | 8.12 | –
30 | OCCNc1ncnc2oc(-c3ccco3)c(-c3ccco3)c12 | -18.6 | –
31 | COc1ccccc1-n1c(-c2ccc(C)cc2)cn2c3c(=O)n(C)c(=O)n(C)c3nc12 | 27.5 | –
32 | C[C@@H]1CN([C@H](C)CO)C(=O)CCCn2cc(nn2)CO[C@H]1CN(C)S(C)(=O)=O | -10.7 | –
33 | CCOc1ccc(S(=O)(=O)NCCC(=O)NNC(=O)c2ccc(F)cc2)cc1 | 19.8 | –
34 | COc1ccc(/C=C/C(=O)c2cc(Br)ccc(=O)c2O)cc1 | – | 14.6 µM (active)
35 | COC(=O)c1ccc(NCc2cc(O)ccc2O)cc1 | 2.93 | –
36 | CCCCn1c(SCC(=O)NCCc2ccc(OC)c(OC)c2)nc2c1c(=O)n(C)c(=O)n2C | 0 | –
37 | Cc1cccc(CSc2nnc(Cn3c(=O)sc4ccccc43)n2C)c1 | -15.3 | –
38 | CC1(C(=O)NCc2ccc3c(c2)OCO3)CCN1CCc1ccccc1 (centres undefined) | -10.2 | –
39 | COC(=O)c1ccc(C2C(C(=O)Nc3ccccc3)=C(C)Nc3nc4ccccc4n32)cc1 (centres undefined) | -5.17 | –
40 | COc1ccc(Br)cc1CN(C)CC(=O)Nc1cc(Cl)cc(Cl)c1 | – | 7.31 µM (active)
41 | CCOC(=O)C1CCCN(C(=O)c2cc(-c3cccs3)oc2C)CC1 (centres undefined) | -0.946 | –
42 | COc1cc(-c2nnc(NC(=O)CS(=O)(=O)c3ccc(Cl)cc3)o2)cc(OC)c1OC | -2.72 | –
43 | COc1ccc(C(=O)NC2CC2)cc1OC1CCN(Cc2ccc(SC)cc2)CC1 | -8.65 | –
44 | COc1ccc(NC(=O)c2cc(=O)[nH]c3ccccc23)cc1S(=O)(=O)N1CCOCC1 | 10.6 | –
45 | Cc1ccccc1C1=NC(C(F)(F)F)(C(F)(F)F)c2c(n(-c3ccc(F)cc3)c(=O)[nH]c2=O)N1 | – | 14.6 µM (active)
46 | CCCn1c(NCc2ccc(N(CC)CC)cc2)nc2ccccc21 | -22.9 | –
47 | Cc1ccc(C(=O)c2c(NC(=O)c3ccccc3)sc(C)c2C)cc1 | – | 9.2 µM (active)
48 | C[C@@H]1CN([C@@H](C)CO)S(=O)(=O)c2ccc(-c3ccc(C(=O)N(C)C)cc3)cc2O[C@@H]1CN(C)Cc1ccccc1C(=O)O | 15.8 | –
49 | O=C(CSc1nnc(-c2cccnc2)n1CCc1ccccc1)NCc1ccccc1 | -3.79 | –
50 | Fc1cccc(Cc2c(-c3cccc(Cl)c3)nc3ccc(Br)cn23)c1 | 11.4 | –
51 | CCN(CCCNC(=O)c1cc(Nc2ccc(OC)cc2)nc2ccccc12)c1cccc(C)c1 | 26.8 | –
52 | O=S(=O)(N1CCOCC1)N1CCN(c2ccccc2F)CC1 | -16.5 | –

Row | SMILES | activity change, negative = cytotoxicity [%] | Potency
53 | COc1ccc2ncc3c(-c4ccc(C)c(C)c4)nn(CC(=O)NC4CCCC4)c3c2c1 | -20.6 | –
54 | CC[C@]1(O)CC2CN(CCc3c([nH]c4ccccc34)[C@@](C(=O)OC)(c3cc4c(cc3OC)N(C=O)[C@H]3[C@@](O)(C(=O)OC)[C@H](OC(C)=O)[C@]5(CC)C=CCN6CC[C@]43[C@@H]65)C2)C1 (some centres undefined) | – | 20.6 µM (active)
55 | CN1CCn2cnc(C(=O)NCC(=O)OC(C)(C)C)c2C1=O | 15.1 | –
56 | COC(=O)c1sccc1NC(=O)c1csc2c1CCCC2 | – | 14.6 µM (active)
57 | CN(C)C(=O)c1cccc(-c2cnc3c(NC=O)cc(-c4ccc(C(=O)N5CCOCC5)cc4)cn23)c1 | 1.7 | –
58 | CC(=O)N1CCN(Cc2cc(=O)oc3cc(C)ccc23)CC1 | 23.4 | –
59 | CSc1ncnc2c1ncn2CC(=O)C1CCC2C3CCC4=CC(=O)CCC4(C)C3CCC12C (centres undefined) | – | 23.1 µM (active)
60 | COc1ccc(C(=O)Nc2ncc3c(n2)-c2ccccc2CC3)cc1 | – | 13 µM (active)
61 | Cc1cccc(-n2ccnc2SCC(=O)Nc2cccc3ccccc23)c1C | 17 | –
62 | COc1ccc(C(=O)NNC(=S)NC(=O)c2ccccc2[N+](=O)[O-])cc1 | 0 | –
63 | Cc1cc(C(=O)OCC(=O)NCc2ccco2)c(C)n1-c1ccccc1 | – | 2.59 µM (active)
64 | CC(C)OC(=O)c1ccc(NCc2cc(O)ccc2O)cc1Cl | -6.71 | –
65 | Cc1ccccc1N1CCN(CCCOc2ccc3c(C)cc(=O)oc3c2)CC1 | – | 11.2 µM (active)
66 | CC(C)(C)c1ccc(C(=O)NCc2ccco2)cc1 | 0 | –
67 | COc1ccccc1N1CCN(C(=O)c2c(-c3c(Cl)cccc3Cl)noc2C)CC1 | 0 | –
68 | O=C(CCNC(=O)c1ccccc1)Nc1nc2ccccc2s1 | -7.25 | –
69 | COc1ccc(CCN(C(=O)COc2ccccc2)c2nc(-c3ccccc3)cs2)cc1OC | – | 5.8 µM (active)
70 | COc1ccccc1CCNS(=O)(=O)c1cn(C)nc1C | 14.6 | –
71 | C/C(=N\NC(=O)COc1c(C)cccc1C)c1cccs1 | -15.3 | –
72 | OCCC#Cc1ccc(N2C(c3ccsc3)=Cc3ccc(F)cc3C2c2c[nH]c3ccccc23)cc1 (centres undefined) | -2.8 | –
73 | CCCCN(CC)C(=O)c1c[nH]c2ccc(S(=O)(=O)Nc3cccc(OC)c3)cc2c1=O | 0.646 | –
74 | COC(=O)c1ccc2c(c1)S(=O)(=O)NC2C (centres undefined) | 35.1 | –
75 | C[C@@H]1CCCCO[C@H](CN(C)Cc2ccccc2)[C@@H](C)CN([C@H](C)CO)C(=O)c2cc(NS(=O)(=O)c3ccc(Cl)cc3)ccc2O1 | -12.7 | –
76 | O=C(Nc1nc(-c2ccc3c(c2)OCO3)cs1)c1ccncc1 | – | 2.59 µM (active)
77 | CC1(C(=O)Nc2ccc3c(c2)OCCO3)CN(S(C)(=O)=O)CC(=O)N1Cc1cccc(F)c1 (centres undefined) | -10.5 | –
78 | CN(C)c1ccc(C=Nc2ccc(/C=C/c3ccnc4ccccc34)cc2)cc1 | -1.45 | –

Row | SMILES | activity change, negative = cytotoxicity [%] | Potency
79 | N#CCCC(C#N)(c1cccnc1)N1CCOCC1 (centres undefined) | 26.1 | –
80 | Cc1cc(C)cc(-n2ccnc2SCC(=O)Nc2nc3ccccc3s2)c1 | -4.98 | –
81 | CCCCS(=O)(=O)c1oc(-c2cccs2)nc1S(=O)(=O)c1ccccc1 | -0.671 | –
82 | Cc1ccc(Cl)cc1-n1ncc2c(N3CCC(C(N)=O)CC3)ncnc21 | 0 | –
83 | CC(=O)Nc1ccc(C=CC(=O)c2ccc([N+](=O)[O-])cc2)cc1 | -4.54 | –
84 | COc1cc2nc(Cl)nc(NCCO)c2cc1OC | -1.83 | –
85 | Cc1cccc(CC(=O)Nc2cccc(-c3cn4cccnc4n3)c2)c1 | 11.6 | –
86 | COc1ccc(CSc2nnnn2-c2ccc(C(=O)O)cc2)cc1 | 0 | –
87 | COc1ccc(NC2CCCN(C(=O)c3ccccc3-c3ncc[nH]3)C2)cc1 (centres undefined) | 18.4 | –
88 | CCC(=O)N1CCc2cc(Br)c(S(=O)(=O)NCCN3CCCCC3CC)cc21 (centres undefined) | – | 10.3 µM (active)
89 | CC(=C/c1ccccc1)/C=N/NC(=O)c1cc(C)oc1C | – | 14.6 µM (active)
90 | CC1(C)CC(=O)C=C(c2ccccc2CO)C1=O | 0 | –
91 | COc1cc(OC)c2c(-c3cccc(-c4cccc(N)c4)c3)cc(=O)oc2c1 | – | 7.31 µM (active)
92 | CCc1ccc(S(=O)(=O)Nc2cc3c(C(=O)OCc4ccccc4)c(C)oc3c3ccccc23)cc1 | 0 | –
93 | COCCCNCCOCCOc1ccc(Cl)cc1Br | -3.06 | –
94 | Fc1ccc2[nH]c3c(N4CCSCC4)ncnc3c2c1 | – | 3.26 µM (active)
95 | O=C(NCCS(=O)(=O)N1CCN(c2ccccc2)CC1)c1cc(=O)c2ccccc2o1 | -16.5 | –
96 | CSc1ccc(S(=O)(=O)NCc2ccc(Cl)cc2)cc1 | – | 23.1 µM (active)
97 | O=C(Nc1ccc2c(c1)OCCO2)C1c2ccccc2OCC(=O)N1Cc1ccccn1 (centres undefined) | 0 | –
98 | CCCCNS(=O)(=O)CCNCc1ccccc1OC | -3.58 | –
99 | O=C(Nc1ccc(-c2nc3ccccc3[nH]2)cc1)c1ccncc1 | 21.2 | –
100 | CC1(C(=O)NS(=O)(=O)c2ccccc2Cl)CCN1C(=O)c1cccc(F)c1 (centres undefined) | 2.05 | –
101 | CC(=O)c1ccc(N2CCN(C(=O)c3ccc(Cl)c(S(=O)(=O)NC4CC4)c3)CC2)c(F)c1 | 6.94 | –
102 | CCOC(=O)c1ccc2[nH]c3c(c2c1)CCCC3NC=O (centres undefined) | -6.76 | –
103 | N=C1C(c2nc3ccccc3[nH]2)=C(O)CN1NC(=O)c1c[nH]c2ccccc12 | 11.8 | –
104 | CC(=O)Nc1cncc(-c2ccccc2CO)n1 | 5.41 | –
